# mHTT-CaM PPI inh – mHTT-calmodulin interaction abrogation; P42858; AlphaScreen His-mHTT/GST-CaM binding, luminescence; inhibition, % at 15 µM; 190,000 compounds, 3.6% hits; AID 1671202
# Pf apPOL inh – Pf-apPOL DNA polymerase inhibition. Recombinant Pf-apPOL, molecular beacon fluorescence, 1.5 h. inhibition, % at 10 µM. 210,000 compounds, 0.25% hits. AID 1794808
# Numbers stand for hits; - = inactive; . = not tested or not shown; ! = a repeat was not active. This is a sample that favours compounds with a hit; in the whole collection about 3.5% have one here. No stated cut-off is given here; in the data, active means inhibition above about 50%; inactive means the rest.
SMILES,mHTT-CaM PPI inh,Pf apPOL inh
CCc1ccccc1NC(=O)c1ccc(F)c(S(=O)(=O)NC(C)CC)c1 (stereo unspecified),-,-
Cc1csc(NC(=O)Cc2cc(-c3cccs3)on2)n1,-,-
COc1ccccc1C(NC(=O)Cc1ccccc1)c1ccc2cccnc2c1O (stereo unspecified),-,-
Cc1ccc(Cl)cc1N1CCN(c2ncnc3c2nc2n3CCCCC2)CC1,99,-
O=C1CC(c2cccs2)CC2=C1C(c1ccc(Cl)c(Cl)c1)Nc1ccccc1N2 (stereo unspecified),77,-
COc1cccc(C=Nc2cc(C)cc(C)c2O)c1O,50,-
Cc1c(Cl)cccc1NC(=O)Cc1nnc(-c2ccc3ncccc3c2)o1,-,-
COC(=O)c1ccc(C=C2Oc3cc(OC(=O)c4ccco4)ccc3C2=O)cc1,-,-
Oc1cccc2ccc(/C=C/c3cc4c(cc3Br)OCO4)nc12,72,-
CCCNc1c(N)cc(C(F)(F)F)cc1[N+](=O)[O-],55,-
Cc1ccccc1NS(=O)(=O)c1cccs1,-,-
O=C1N=C(N2CCOCC2)S/C1=C\C1=Cc2ccccc2OC1,-,.
CCc1ccc(C2C(C#N)=C(SCC(=O)c3cccc([N+](=O)[O-])c3)NC(C)=C2C(C)=O)cc1 (stereo unspecified),-,-
O=[N+]([O-])C(/C=C(\Cl)[N+](=O)[O-])=C(Nc1ccccc1)Nc1ccccc1,63,-
O=C(NC1CCS(=O)(=O)C1)c1ccc(-c2ccccn2)s1 (stereo unspecified),.,-
Fc1ccccc1CN1CCCCC1c1nc(-c2ccncc2)no1 (stereo unspecified),-,-
Cc1ccc(C(=O)NC(C(Cl)(Cl)Cl)S(=O)(=O)c2ccc(C)cc2)cc1 (stereo unspecified),-,-
CCOc1ccccc1NC(=O)N1CCC2(CC1)Nc1cc(F)ccc1-n1cccc12,52,-
CCOC(=O)c1c(SC)nc2c(C(F)(F)F)cccc2c1N1CCCC1,.,-
CC(=O)C1=C(C)NC(SCC(=O)c2ccc([N+](=O)[O-])cc2)=C(C#N)C1c1ccccc1 (stereo unspecified),59,-
Cc1ccc(C)c(CNC(=O)C2CCN(c3cnc4nccnc4c3)CC2)c1,-,-
COc1ccc(-c2cc(-c3c(O)c(OC)c4occc4c3OC)[nH]n2)cc1OC,85.8,-
O=C(O)c1cc2ncc(Br)cn2n1,-,68.6
O=[N+]([O-])c1ccc(CNc2ccc3c(c2)CCC3)s1,83.7,-
O=C(NCCc1ccc(F)cc1)c1ccc(Cl)cc1[N+](=O)[O-],-,-
SMILES,mHTT-CaM PPI inh,Pf apPOL inh
CC1CCN(C(=O)c2ccc(OCC3CCCN(C(=O)c4ccccc4)C3)cc2)CC1 (stereo unspecified),-,-
COC(=O)c1ccc(=O)oc1,-,.
COc1ccc(OC)c(N2C(=O)CC(Sc3nc4ccccc4s3)C2=O)c1 (stereo unspecified),51.0!,-
Cc1oc(C2CCC2)nc1C(=O)NCc1ccccc1C(F)(F)F,-,-
O=C(CSc1ncccn1)c1ccc(O)c(O)c1,-,-
COc1ccc(-c2nnc(NC(=O)c3ccc(S(=O)(=O)N4CCOCC4)cc3)o2)cc1,-,-
COc1ccc(O)c(-c2cc(-c3ccccc3C)[nH]n2)c1,69,-
Oc1c(C(Nc2ccccn2)c2ccc(F)cc2)ccc2cccnc12 (stereo unspecified),98.0,-
CCN(CC)c1ccc(C=Nc2ccccc2)c(O)c1,-,-
Cc1ccccc1CNC(=O)C1(C)CCCN(S(=O)(=O)c2cccc(Cl)c2C)C1 (stereo unspecified),61,-
COc1cccc(N2C(=O)C(=Cc3ccc(O)c(O)c3)SC2=S)c1,98,-
CCCn1cc2c3c(cccc31)CN(C(=O)c1cccc(F)c1)CC2,66.2,-
O=C(c1cccnc1)N1CCC(n2nc(-c3ccsc3)ccc2=O)CC1,-,-
C=CCNC(=O)C(=O)Nc1ccccc1Cl,-,-
CC(=O)Nc1ccc(S(=O)(=O)N2CCC3(CC2)NCCN=C3NC2CCCC2)cc1,-,-
O=C(CC1CCN(C(=O)c2ccccc2Cl)CC1)NCc1ccccc1F,-,-
COc1ccc(Cc2nc3c4cnn(-c5ccccc5)c4ncn3n2)cc1,-,-
Cc1ccccc1CNC(=O)C1(C)CCCN(S(=O)(=O)c2ccccc2Cl)C1 (stereo unspecified),-,-
O=c1oc2cc(Cl)ccc2n1S(=O)(=O)c1ccc([N+](=O)[O-])cc1,-,-
Oc1ccc(Cl)cc1/C=C/c1ccc2cccc(O)c2n1,100,-
O=C(Cn1[nH]c2c(cnc3ccc(Cl)cc32)c1=O)Nc1cccc(Cl)c1,-,-
CCSc1nnc2c(n1)OC(c1ccc(OC)cc1OC)Nc1ccccc1-2 (stereo unspecified),-,-
O=C(Nc1nnc(-c2ccno2)o1)c1cccs1,82,-
COc1cccc(C2=NN3C(C2)c2cccc(OC)c2OC32CCCCC2)c1 (stereo unspecified),52.0,-
O=C(c1ccccc1Cl)N1N=C2CCCCC2C1(O)C(F)(F)F (stereo unspecified),-,-
SMILES,mHTT-CaM PPI inh,Pf apPOL inh
COc1ccc(NC(=O)C(=O)NC2CCCC2)cc1,-,-
CCn1c(C2CCN(C(=O)CCC(C)C)C2)nc2cccnc21 (stereo unspecified),-,-
Cc1nc2ccccn2c1C(=O)Nc1ccc2c(c1)C(=O)Nc1ccccc1O2,-,-
COc1ccc(-c2csc(Nc3ccc(S(N)(=O)=O)cc3)n2)cc1,52,-
Cc1ccc(N(CC(O)CN2C(=O)NC(C)(C)C2=O)S(=O)(=O)c2ccc([N+](=O)[O-])cc2)cc1 (stereo unspecified),61,-
COc1ccc(C(=O)N2CC(=O)Nc3ccc(C)cc3C2c2ccc(F)cc2)cc1OC (stereo unspecified),-,-
O=C(Cc1csc(NC(=O)c2cnccn2)n1)Nc1cccc(C(F)(F)F)c1,84.4,-
Cc1ccc(-c2c3c(nc4sc(C(N)=O)c(N)c24)CCCC3)o1,-,-
CCOCCCNC(=O)c1ccc2c(c1)ncn2-c1ccc(C)c(Cl)c1,84,-
CCCN1CCc2nc(N3CCN(c4ccccc4F)CC3)ncc2C1,-,-
O=C1C(Nc2cccc(O)c2)=C(N2CCCCC2)C(=O)c2ccccc21,-,-
CC(=O)Nc1ccc(N=Cc2ccc(Br)s2)cc1,-,-
Cc1ccc2nc(NC(=O)CSc3ccc(NC(=O)C4CC4)nn3)sc2c1,-,-
Cc1noc(-c2nn(C)c3c2CN(S(=O)(=O)Cc2ccc(F)cc2)CC3)n1,-,-
Cc1ccc(/C=c2\sc3nc(-c4ccc(Br)cc4)nn3c2=O)o1,-,-
Cc1cc(C)cc(NC(=O)Cc2nc(-c3ccccc3)n[nH]2)c1,-,-
Cn1nc(C(=O)N2CCc3nc4cc(-c5ccccc5)[nH]n4c(=O)c3C2)c2ccccc21,-,-
N#C/C(=C\c1cc2c(cc1Br)OCO2)c1nc2ccccc2[nH]1,-,-
COc1ccc(CNCc2ccc(F)c(F)c2)cc1,-,-
Cn1nc(C(=O)NCc2ccc(Cl)cc2)c2c1CCN(C(=O)CC1CCCC1)C2,-,-

# Compound activity from PubChem.
